Data from PubChem BioAssay (NCATS).
Inconclusive results are not listed. The source made the active and inactive calls. Calls come from the whole dose curve.

Experiment: qHTS Assay for Lipid Storage Modulators (AID 1519); for activity change, negative = inhibition: % is set by controls: 0 for no effect and ±100 for the full control effect
Details: Drosophila S3 cells, BODIPY lipid droplet/cell ratio, laser cytometry; at 57.5 µM (top of the series); cells loaded with oleic acid
Outline: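 Cells seeded at 5,000 per well were treated with compounds over a concentration series and loaded with oleic acid (400 uM, as added). Lipid droplet fluorescence (488 nm excitation, 500-530 nm channel) was read by laser-scanning cytometry and normalized to 20 uM Triacsin C.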
With `CC[C@H](CO)Nc1nc(NCc2ccccc2)c2ncn(C(C)C)c2n1` the activity change, negative = inhibition was 2.75% (inactive). With `O=c1c2ccccc2nc2n1CCc1c-2[nH]c2ccccc12` the activity change, negative = inhibition was 1.95% (inactive). In the case of `CC[C@@]1(O)C(=O)OCc2c1cc1n(c2=O)Cc2cc3cc(O)ccc3nc2-1`, the activity change, negative = inhibition is reported as -14.2% (inactive). With `Cc1coc2c1C(=O)C(=O)c1c-2ccc2c1CCCC2(C)C` the activity change, negative = inhibition was 6.48% (inactive).

Same assay, conditions: Drosophila S3 cells, BODIPY lipid droplet/cell ratio, laser cytometry; measured here: cell count channel max response; cells loaded with oleic acid
With `C[C@H]1C[C@@H]2[C@@H]([C@@H](O)C[C@@]3(C)[C@H]2CC[C@]3(O)C(=O)CO)[C@@]2(C)C=CC(=O)C=C12` the max response was -15.5%. For `Nc1ccc(S(=O)(=O)Nc2ncccn2)cc1`, the max response was -6.66%. Work on `CC[C@H](CO)Nc1nc(NCc2ccccc2)c2ncn(C(C)C)c2n1` yielded a max response of 73%. `O=c1c2ccccc2nc2n1CCc1c-2[nH]c2ccccc12` gave a max response of 45%. `CC[C@@]1(O)C(=O)OCc2c1cc1n(c2=O)Cc2cc3cc(O)ccc3nc2-1` showed a max response of -6.87%. Compound `Cc1coc2c1C(=O)C(=O)c1c-2ccc2c1CCCC2(C)C` has a max response of 16.1%.

Same assay, conditions: Drosophila S3 cells, BODIPY lipid droplet/cell ratio, laser cytometry; measured here: lipid channel max response; cells loaded with oleic acid
`C[C@H]1C[C@@H]2[C@@H]([C@@H](O)C[C@@]3(C)[C@H]2CC[C@]3(O)C(=O)CO)[C@@]2(C)C=CC(=O)C=C12` showed a max response of -14.8%. `Nc1ccc(S(=O)(=O)Nc2ncccn2)cc1` gave a max response of -7.25%. Work on `CC[C@H](CO)Nc1nc(NCc2ccccc2)c2ncn(C(C)C)c2n1` yielded a max response of 78.1%. Work on `O=c1c2ccccc2nc2n1CCc1c-2[nH]c2ccccc12` yielded a max response of 50%. Compound `CC[C@@]1(O)C(=O)OCc2c1cc1n(c2=O)Cc2cc3cc(O)ccc3nc2-1` has a max response of -17.5%. `Cc1coc2c1C(=O)C(=O)c1c-2ccc2c1CCCC2(C)C` gave a max response of 23.2%.
